Pf growth 96h = inhibits malaria parasite growth, 96 h. P. falciparum luciferase reporter growth, 96 h. AID 504834. Potency, µM (top dose mostly 28.7 µM), inactives show top-dose activity change, negative = inhibition, most hits filed as inhibitors. hit rate 6.9% among 320,000; note: potency is the fitted concentration of half-maximal effect; % is set by controls: 0 for no effect and ±100 for the full control effect
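Plates of compound plus infected erythrocytes (2% hematocrit, 0.05% parasitemia final) incubate 96 hours, 37 C, 5% CO2. Detection reagent added; reduced luminescence from the parasites' luciferase reporter flags inhibition.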
Shiga toxin inh = blocks Shiga toxin action in Vero cells; inhibition, % at 38.7 µM; Vero cells, Shiga toxin protein synthesis inhibition reporter; AID 2315; hit rate 9.2% among 290,000; in the data active = inhibition mostly above about 28%, no sharp cut-off; inactive = mostly below about 43%; note: 0% is about no effect
NS1 inh = blocks influenza NS1 protein function; Potency, µM (highest dose often 46.1 µM), for the others: top-dose activity, positive = more growth; hit rate 0.4% among 270,000; calls by dose curve; note: potency is the fitted concentration of half-maximal effect; actives are rising curves; nearly all actives have a fitted effect of over 50% in size
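Compounds were scored for reversing the slow growth caused by influenza A NS1 in S. cerevisiae, measured by optical density at 600 nm. Assay medium contained 2% galactose at pH 6.0; NS1-free yeast of the same strain were the positive control.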
CHX counter = affects cycloheximide protein synthesis inhibition readout, counter-screen; AID 2314; cell reporter, cycloheximide protein synthesis inhibition counterscreen; hit rate 12% among 300,000; max response, %; in the data active = max response mostly above about 13%, no sharp cut-off; inactive = mostly below about 14%; note: read at 38.3 µM for the half of the compounds with a filed dose; 0% is about no effect
Pf growth 48h = P. falciparum growth inhibition at 48 hours (one generation); Potency, µM (titrated, usually from 28.7 µM), inactives show top-dose activity change, negative = inhibition, most hits filed as inhibitors; P. falciparum luciferase growth in erythrocytes, 48 h; hit rate 5.9% among 310,000; note: potency is the fitted concentration of half-maximal effect; % is set by controls: 0 for no effect and ±100 for the full control effect
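Firefly luciferase activity from engineered P. falciparum reports growth; inhibitors lower the luminescent signal. Cultures contained 2% hematocrit erythrocytes at 0.1% final parasitemia.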
Sm TGR block = blocks Schistosoma mansoni thioredoxin glutathione reductase | Q962Y6 | purified TGR, DTNB reduction, TNB absorbance 405 nm | Potency, µM (titrated, usually from 114 µM), for inactives: at the highest dose activity change, negative = inhibition, usual class: inhibitors | hit rate 3% among 360,000 | AID 485364; note: potency is the fitted concentration of half-maximal effect; % is set by controls: 0 for no effect and ±100 for the full control effect; nearly all actives have a fitted effect of over 60% in size
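First, TGR (20 nM dispensed) and NADPH were mixed with compound. Second, a 15 min room-temperature incubation followed. Third, further NADPH and then DTNB were added to start the reaction. Finally, TNB absorbance was monitored kinetically.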
* = called active by the depositor; ? = inconclusive; / = not tested or not shown; [ ] = remark or other dose. A selection: hits, their analogues and other compounds. The true share with any hit is near 21%. Unless noted, calls come from the whole dose curve; as a rule, active = well fitted curve in the direction sought with a large enough effect; inconclusive = small, poorly fitted or top-dose-only effect, or another doubt; inactive = no such curve, though single readings can be large; an effect the other way counts as inactive or inconclusive.

SMILES	Pf growth 96h	Shiga toxin inh	NS1 inh	CHX counter	Pf growth 48h	Sm TGR block
CC(C)CC(COCc1cccc(Cl)c1)N1CCN(C(=O)c2ccc(C(F)(F)F)cc2)CCC1=O (stereo not drawn)	7.4µM*	35	1%	-4	13µM*	-16%
Cc1ccc(-c2cc3nc(-c4ccccc4)cc(N4CCC5(CC4)OCCO5)n3n2)cc1	0.29µM*	15	12%	-1	8.3µM*	0%
CCN(CC)S(=O)(=O)c1ccc(NC(=O)CCN2C(=O)C3CC=CCC3C2=O)cc1 (stereo not drawn)	?	/	/	/	-15%	3%
CCCCN(C(=O)c1ccc2c(c1)OCO2)C1CCS(=O)(=O)C1 (stereo not drawn)	6%	/	/	/	11%	6%
CCCCn1c(-c2cccnc2)nc2cc3[nH]c(=O)c(C(C)C)nc3cc21	10µM*	-4	10%	-3	?	-28%
COc1ccc(C(=O)CC(Nc2ccc([N+](=O)[O-])cc2)c2ccc(OC)cc2)cc1 (stereo not drawn)	?	-7	?	8	?	6%
Cc1cc(C(=O)CN2C(=O)CCC2=O)c(C)n1Cc1ccccc1	?	20	-6%	30*	/	5%[11.4 µM]
c1ccc2oc(CCc3nc4ccccc4o3)nc2c1	42%	20	-16%	15*	36%	13%
Cc1cc(NC(=O)c2ccccc2F)cc(C)c1OCC(=O)N1CCOCC1	12%	20	-1%	12	34%	3%
CC1CCCC(C)N1C(=O)CSc1nc2ccccc2s1 (stereo not drawn)	/	126*	-2%	35*	-9%	-16%
CCn1c(=O)c2cc(C(=O)NCc3cccs3)sc2c2ccccc21	2.3µM*	-2	-44%	-2	57%	-3%
Cc1ccc(NC(=S)NCC2CCCO2)cc1 (stereo not drawn)	16%	43	2%	26	/	-9%
COc1ccc(OCC2c3cc(OC)c(OC)cc3CCN2C(=O)c2ccc(F)cc2)cc1 (stereo not drawn)	/	/	/	/	/	5%
CCOC(=O)Cc1csc(NC(=O)c2ccc(Br)s2)n1	/	62*	-74%	32*	36%	0%
CCN(CC)CCN(Cc1cc2cc3c(cc2[nH]c1=O)OCO3)C(=S)NCc1ccco1	6.6µM*	3	5%	0	-4%	-7%
CC(C)c1ccccc1NC(=O)CN1C(=O)c2ccccc2C1=O	-8%	-6	1%	-2	27%	-8%
O=C(NC1CCCCC1)c1cc(-c2ccc(O)cc2)on1	38%	71*	3%	33*	36%	8%
COc1ccc(S(=O)(=O)N2CCN(c3ccccn3)CC2)cc1OC	44%	-6	-14%	0	2%	2%
CCCCn1nnnc1SCC(=O)N1CCCC1	15%	-6	-1%	2	35%	-11%
COC(=O)c1cccc(C23CC4(C2)[C@H](CN(CC2CCCCC2)[C@@H]4c2ccccc2)C3c2ccccc2)c1 (stereo partly drawn)	4.1µM*	16	10%	-7	10µM*	?
O=c1c2c3c(sc2nc2n1CCCCC2)CCCCC3	-23%	73*	-1%	28*	111%	-8%
O=C1CCCc2nc(N3CCCCC3)sc21	-20%	51*	-6%	30*	50%	8%
CCOCc1cc(CN2CCC(CCC(=O)NC3CC3)CC2)ccc1OC	9.3µM*	0	-3%	-2	3%	-5%
COc1ccc(C)cc1NCC(=O)Nc1ccc(C(C)(C)C)cc1	9.3µM*	-7	-2%	-2	?	-8%
O=C(CSc1nnc(-c2ccccc2F)n1C1CC1)Nc1cccnc1Cl	?	5	-4%	-3	-7%	-1%
SMILES	Pf growth 96h	Shiga toxin inh	NS1 inh	CHX counter	Pf growth 48h	Sm TGR block
Cc1ccc(OCC(=O)N2CCCCC2)c(Br)c1	20%	63*	-9%	38*	34%	-1%
Cc1ccc(Cn2c(SCc3ccc(C(=O)O)cc3)nc3cccnc32)cc1	/	/	/	/	/	35%
Cc1ccc(OCCN2CCN(CC(O)Cn3c4ccccc4c4ccccc43)CC2)cc1 (stereo not drawn)	19%	-4	-35%	-6	2.6µM*	-4%
COc1ccc(S(=O)(=O)N2CCC(C(=O)NCC3CCCCC3)CC2)cc1	35%	1	-25%	-2	-14%	-4%
O=C(c1ccc2c(c1)N(Cc1ccc(F)cc1)C(=O)c1ccccc1S2=O)N1CCC(Cc2ccccc2)CC1 (stereo not drawn)	/	/	/	/	/	0%
Oc1c(CN2CCCCC2)cc(Br)c2cccnc12	?	-8	-196%	-2	2.6µM*	?
COc1ccc(C(=O)c2cc([N+](=O)[O-])ccc2N2CCCC2)cc1	-14%	-5	7%	-3	-6%	1%
O=C(CCC(=O)N(CC(=O)NC1CCCCC1)CC1CCCO1)Nc1nccs1 (stereo not drawn)	2%	-5	1%	-2	-4%	-1%
O=C(NCC(c1ccco1)N1CCCC1)c1cc2ccccc2s1 (stereo not drawn)	4.1µM*	/	/	/	2.6µM*	-7%
COc1cc(/C=N/NC(=S)NC2CC3C=CC2C3)cc(OC)c1OC (stereo not drawn)	2.9µM*	-16	4%	1	5.2µM*	-13%
CC(C)(C)NC(=O)c1ccc(C(=O)NC(C)(C)C)cc1	59%	2	9%	-2	11%	12%
CS(=O)(=O)NN1C(=O)c2ccccc2NC1c1cccc(O)c1 (stereo not drawn)	-21%	-4	/	-4	-1%	0%
COC(=O)CNC(=O)CCc1nnc(C2(c3ccc(Cl)cc3)CCC2)o1	7%	39*	-4%	45*	-10%	0%
O=C1c2ccccc2NC(c2ccco2)N1/N=C/c1ccco1 (stereo not drawn)	-20%	71	5%	32*	60%	/
O=C(COc1ccccc1)NC(=S)Nc1ccc(Br)cn1	?	12	1%	-1	?	9%
CCOc1ccc(C2C(C(=O)Nc3ccc(OC)cc3)=C(C)Nc3nc(CCCO)nn32)cc1 (stereo not drawn)	/	/	/	/	/	26%
CCCSc1nnc2c(n1)OC(c1cccs1)Nc1ccc(Br)cc1-2 (stereo not drawn)	/	/	/	/	/	-12%
Nc1cccc(-c2cnc3ccccc3n2)c1	-13%	63*	3%	64*	213%	1%
CC(C)(C)C(=O)Oc1cccc(Nc2ncnc3ccccc23)c1	?	10	-53%	9.6*	0%	-27%
CC(=O)Nc1ccc(N=Cc2ccc(OCc3ccccc3)cc2)cc1	11%	68*	-19%	35*	4%	0%
Cc1csc2nc(COC(=O)c3ccc(Cl)c([N+](=O)[O-])c3)cc(=O)n12	-10%	/	/	/	24%	-6%

Compound activity from PubChem.
